Source: PubChem BioAssay (NCI)
About 83,000 compounds went through this panel and 20% of them were active in at least one assay; those are over-represented in the sample as a whole.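 In brief: 96-well plates, 48 h treatment, single concentration, percent growth endpoint.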 The source made the active and inactive calls. The calls were made as follows: active = growth percent below 10; inactive = the rest.

Columns and labels:
Assay in all cases: NCI-60 one-dose screen, 48 h (100 = growth as untreated, 0 = no growth, -100 = all killed)
Conditions in all cases: 10 µM unless noted
SK-MEL-2 melanoma = tested on: SK-MEL-2 melanoma
EKVX NSCLC = tested on: EKVX NSCLC
SN12C renal = tested on: SN12C renal
UO-31 renal = tested on: UO-31 renal
TK-10 renal = tested on: TK-10 renal
ACHN renal = tested on: ACHN renal
CAKI-1 renal = tested on: CAKI-1 renal
A498 renal = tested on: A498 renal
CCRF-CEM leukemia = tested on: CCRF-CEM leukemia
MOLT-4 leukemia = tested on: MOLT-4 leukemia
SR leukemia = tested on: SR leukemia
OVCAR-8 ovarian = tested on: OVCAR-8 ovarian
OVCAR-5 ovarian = tested on: OVCAR-5 ovarian
OVCAR-4 ovarian = tested on: OVCAR-4 ovarian
SK-OV-3 ovarian = tested on: SK-OV-3 ovarian
OVCAR-3 ovarian = tested on: OVCAR-3 ovarian
HS 578T breast = tested on: HS 578T breast
NCI/ADR-RES ovarian = tested on: NCI/ADR-RES ovarian
RPMI-8226 leukemia = tested on: RPMI-8226 leukemia
IGROV1 ovarian = tested on: IGROV1 ovarian

Measured: growth

O=C(Nc1nc2ccc(F)cc2s1)c1cccnc1Nc1ccc(Cl)cc1Cl
inactive: SK-MEL-2 melanoma 43.5% | UO-31 renal 28.5% | TK-10 renal 11.4% | ACHN renal 27.5% | MOLT-4 leukemia 46% | SR leukemia 32.8% | OVCAR-8 ovarian 19.5% | OVCAR-5 ovarian 64.3% | SK-OV-3 ovarian 44% | HS 578T breast 20.9%
active: EKVX NSCLC 1.03% | SN12C renal 9.61% | CAKI-1 renal -0.286% | A498 renal -4.34% | CCRF-CEM leukemia -3.42% | OVCAR-4 ovarian -31.3% | OVCAR-3 ovarian -3.55% | NCI/ADR-RES ovarian 1.58%

O=C(O)CCC/C=C\C[C@H]1C=CC(=O)/C1=C/C[C@@H](O)CCc1cccc(C(F)(F)F)c1
inactive: EKVX NSCLC 37.9% | TK-10 renal 11.1% | CAKI-1 renal 12.6% | OVCAR-8 ovarian 10.3% | OVCAR-4 ovarian 32.8% | SK-OV-3 ovarian 44.3% | HS 578T breast 37.6%
active: SK-MEL-2 melanoma -6.24% | SN12C renal -24.7% | UO-31 renal -88.4% | ACHN renal -70.3% | A498 renal -12% | CCRF-CEM leukemia 4.1% | MOLT-4 leukemia -8.07% | SR leukemia -7.7% | OVCAR-5 ovarian 8.7% | OVCAR-3 ovarian -36.1% | NCI/ADR-RES ovarian 5.22%

C#C[C@]1(O)CC[C@H]2[C@@H]3CC=C4c5sc(Nc6cc(F)ccc6F)nc5CC[C@]4(C)[C@H]3CC[C@@]21C
active: SK-MEL-2 melanoma -6.68% | SN12C renal -43.1% | UO-31 renal -98.3% | ACHN renal -68.2% | CAKI-1 renal -31.5% | A498 renal -13.4% | CCRF-CEM leukemia 4.58% | MOLT-4 leukemia 6.12% | RPMI-8226 leukemia -28.3% | OVCAR-5 ovarian 2.88% | SK-OV-3 ovarian -1.09% | IGROV1 ovarian -33.5% | OVCAR-3 ovarian -22.7% | HS 578T breast -10.8%
inactive: EKVX NSCLC 23.9% | TK-10 renal 18.5% | OVCAR-8 ovarian 18.4% | OVCAR-4 ovarian 23%

Cc1nc2ccccc2n1-c1ncnc2c1CC(C)c1ccccc1N2C (stereo not drawn)
inactive: SK-MEL-2 melanoma 78.3% | EKVX NSCLC 92.7% | SN12C renal 87.8% | UO-31 renal 71.3% | TK-10 renal 97.4% | ACHN renal 93.2% | CAKI-1 renal 79.9% | A498 renal 70.4% | CCRF-CEM leukemia 76.3% | MOLT-4 leukemia 60.3% | SR leukemia 19.7% | OVCAR-8 ovarian 85% | OVCAR-4 ovarian 92.4% | SK-OV-3 ovarian 85.9% | OVCAR-3 ovarian 94.6% | HS 578T breast 82.5%

COC(=O)[C@H](C)NC(=O)NC(=O)NC(=O)CI
inactive: SK-MEL-2 melanoma 87.7% | EKVX NSCLC 107% | SN12C renal 47.1% | UO-31 renal 78.3% | TK-10 renal 70.6% | ACHN renal 76.7% | A498 renal 128% | OVCAR-5 ovarian 108% | OVCAR-4 ovarian 64.7% | SK-OV-3 ovarian 107% | HS 578T breast 114% | NCI/ADR-RES ovarian 89.7%
active: CAKI-1 renal -61.3% | CCRF-CEM leukemia -55.5% | MOLT-4 leukemia -31.7% | SR leukemia -23% | OVCAR-3 ovarian -19.2%

Cn1cc(-c2cc3ncnc(Nc4ccc(CC(=O)Nc5cc(C(C)(C)C)on5)cc4)c3s2)cn1
active: CAKI-1 renal 9.29% | A498 renal -18.6%
inactive: SK-MEL-2 melanoma 14% | EKVX NSCLC 60.2% | SN12C renal 15.4% | UO-31 renal 11% | TK-10 renal 17.8% | ACHN renal 14.1% | CCRF-CEM leukemia 10.8% | MOLT-4 leukemia 17.4% | SR leukemia 10.9% | OVCAR-5 ovarian 61.6% | OVCAR-4 ovarian 34.7% | SK-OV-3 ovarian 10.4% | IGROV1 ovarian 11.1% | OVCAR-3 ovarian 36.6% | HS 578T breast 15.6% | NCI/ADR-RES ovarian 60.6%

COc1cc2cc(Oc3ccc(NC(=O)Nc4ccc(Cl)c(C(F)(F)F)c4)cc3)c(C)nc2cc1OCCN1CCOCC1
active: MOLT-4 leukemia -4.07% | SR leukemia -1.99%
inactive: SK-MEL-2 melanoma 31.4% | EKVX NSCLC 17.2% | SN12C renal 10.1% | UO-31 renal 28.2% | TK-10 renal 42.8% | ACHN renal 10% | CAKI-1 renal 18.7% | A498 renal 41.5% | CCRF-CEM leukemia 10.4% | OVCAR-8 ovarian 13.4% | OVCAR-4 ovarian 31.6% | SK-OV-3 ovarian 31% | IGROV1 ovarian 34.7% | OVCAR-3 ovarian 16.5% | HS 578T breast 72.6% | NCI/ADR-RES ovarian 11.4%

COC(=O)C(Cc1ccccc1)NC(=O)NC(=O)NC(=O)CI (stereo not drawn)
active: CAKI-1 renal -69.3% | CCRF-CEM leukemia -50.8% | MOLT-4 leukemia -30.7% | SR leukemia -41.6% | OVCAR-3 ovarian -49.2%
inactive: SK-MEL-2 melanoma 94.9% | EKVX NSCLC 103% | SN12C renal 17.2% | UO-31 renal 34.7% | TK-10 renal 75.9% | ACHN renal 75.7% | A498 renal 124% | OVCAR-8 ovarian 81.8% | OVCAR-4 ovarian 57.7% | SK-OV-3 ovarian 112% | HS 578T breast 111% | NCI/ADR-RES ovarian 71.5%

CC1=C(C)C(=O)C(Nc2cccc(C(=O)OC(C)(C)C)c2)=C(Br)C1=O
active: CCRF-CEM leukemia 8.53%
inactive: SK-MEL-2 melanoma 106% | EKVX NSCLC 103% | SN12C renal 85.7% | UO-31 renal 71.6% | TK-10 renal 122% | ACHN renal 87.5% | CAKI-1 renal 96.4% | A498 renal 87.3% | MOLT-4 leukemia 12.5% | SR leukemia 15.9% | OVCAR-5 ovarian 99.9% | OVCAR-4 ovarian 88.8% | SK-OV-3 ovarian 93.2% | IGROV1 ovarian 86.7% | OVCAR-3 ovarian 77.7% | HS 578T breast 92.8% | NCI/ADR-RES ovarian 94.7%
